NS1 function inh: blocks influenza NS1 protein function. Potency, µM (doses to about 46.1 µM), for the others: top-dose activity, positive = more growth. 0.4% of 270,000 active. AID 2326; calls by dose curve; further: potency means the concentration at half of the fitted maximal effect; actives are rising curves; nearly all actives have a fitted effect of over 50% in size
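A cell-based growth assay was used: compounds that relieve NS1-induced slow growth of budding yeast raise OD600. Assay medium was yeast nitrogen base with ammonium sulphate and -URA supplement, pH 6.0, with 2% galactose.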
LmPK inh: inhibitors of Leishmania mexicana pyruvate kinase. Potency, µM (series often up to 57.5 µM), for inactives: top-dose activity change, negative = inhibition, hits mostly inhibitors. purified LmPK, Kinase-Glo ATP luminescence, 1 h. 0.37% of 290,000 active. AID 1721. Q27686; further: potency means the concentration at half of the fitted maximal effect; on the % scale 0 is the no-effect control and ±100 the full control effect
Target sequence (Q27686 whole entry, looked up): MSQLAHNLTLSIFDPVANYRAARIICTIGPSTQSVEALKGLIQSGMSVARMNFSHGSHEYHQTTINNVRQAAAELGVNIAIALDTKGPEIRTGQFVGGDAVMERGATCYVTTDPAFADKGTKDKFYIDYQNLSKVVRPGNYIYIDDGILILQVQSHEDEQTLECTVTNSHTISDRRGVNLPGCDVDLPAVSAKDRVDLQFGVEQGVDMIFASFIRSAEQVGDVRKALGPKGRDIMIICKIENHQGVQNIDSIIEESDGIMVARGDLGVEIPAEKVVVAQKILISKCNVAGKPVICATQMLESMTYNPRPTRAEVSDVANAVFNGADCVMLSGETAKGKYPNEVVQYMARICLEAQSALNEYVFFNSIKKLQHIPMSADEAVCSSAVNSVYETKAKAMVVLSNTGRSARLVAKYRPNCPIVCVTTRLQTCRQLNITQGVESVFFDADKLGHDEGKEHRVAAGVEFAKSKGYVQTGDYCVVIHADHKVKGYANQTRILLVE
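qHTS format; LmPK 0.1 nM; substrates PEP 0.5 mM and ADP 0.1 mM. One-hour room-temperature incubation, then coupled luciferase luminescence; 0.5 nM enzyme wells mark activation.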
Giardia FBPA inh: Giardia lamblia aldolase inhibition; purified Giardia FBPA; AID 2451; 0.71% of 290,000 active; Potency, µM (doses to about 59.6 µM), for inactives: at the highest dose activity, negative = inhibition, hits mostly inhibitors; A8B2U2; further: potency means the concentration at half of the fitted maximal effect; on the % scale 0 is the no-effect control and ±100 the full control effect; nearly all actives have a fitted effect of over 55% in size
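Giardia FBPA (40 nM reagent) was preincubated 10 min at RT with compound (up to 57.5 uM final), then substrate plus GAPDH/TPI/NAD/arsenate coupling system with diaphorase/resazurin was added; resorufin fluorescence (525/598 nm) was read after 20 min.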
Cycloheximide cs: counter-screen for Shiga toxin inhibitors: cycloheximide protein synthesis inhibition; cell reporter, cycloheximide protein synthesis inhibition counterscreen; max response, %; 12% of 300,000 active; in the data active means max response mostly above about 13%, no sharp cut-off; inactive means mostly below about 14%; further: read at 38.3 µM for the half of the compounds with a filed dose; 0% is about no effect
Shiga toxin inh: inhibitors of Shiga toxin in Vero cells | Vero cells, Shiga toxin protein synthesis inhibition reporter | inhibition, % at 38.7 µM | 9.2% of 290,000 active; in the data active means inhibition mostly above about 28%, no sharp cut-off; inactive means mostly below about 43%; further: 0% is about no effect
Starred values were filed as active, the others as inactive; i = inactive; ? = inconclusive; . = not tested or not shown; [ ] = remark or other dose. Hits are enriched below; roughly 14% of the tested compounds scored in any of these assays. Unless noted, the call rests on the fitted dose curve; in most records, active means well fitted curve in the direction sought with a large enough effect; inconclusive means small, poorly fitted or top-dose-only effect, or another doubt; inactive means no such curve, though single readings can be large; an effect the other way counts as inactive or inconclusive.

SMILES | NS1 function inh | LmPK inh | Giardia FBPA inh | Cycloheximide cs | Shiga toxin inh
O=C1SC(SC(=Nc2ccccc2)Nc2ccccc2)C(=O)N1c1ccccc1 (centres undefined) | -20.4% | -5.4% | -3.6% | 40.8* | 59.8*
C=CCC(O)(C#Cc1ccccc1)c1ccccc1 (centres undefined) | . | . | 10.3% | . | .
O=c1oc2ccccc2cc1-c1nnc(NCc2ccco2)s1 | -11.1% | 1.1% | -6.2% | 32.2* | 70.2*
Cc1nnsc1S(=O)c1ccc(Br)cc1 (centres undefined) | -0.3% | 11.4% | 11.7% | -5.1 | -12.7
COc1ccc(-n2ncc3c(=O)n(CC(=O)NC(C)C)cnc32)cc1 | 0.1% | -5.0% | 10.8% | -0.4 | -10.7
COc1ccc(-c2csc(NC(=O)c3c(OC)cccc3OC)n2)cc1 | -3.4% | 0.8% | 5.4% | -3.0 | -7.6
COC(=O)C1=C(C(=O)OC)[C@@H]2N(Cc3ccccc3)c3ccccc3[C@@]23C[C@@H](C(=O)OC)N(S(=O)(=O)c2cccs2)C3=N1 | . | -4.1%[11.5 µM] | -0.4%[12.9 µM] | . | .
O=C(CSc1nc(-c2ccccc2)ns1)NCC1CCCO1 (centres undefined) | -4.6% | -2.0% | . | 45.5* | 64.6*
COc1ccc(C(=O)N2CCC3(CC2)CN(CC(C)C)C3)cc1 | . | . | 0.9% | . | .
CCOC(=O)CCCNC(=O)N1CCc2nc(-c3ccc(OC)cc3C)c3c(c2C1)CO[C@@H](c1ccccc1)C3 | . | -3.1%[11.5 µM] | 4.3%[12.9 µM] | . | .
COc1cc(F)ccc1S(=O)(=O)NCc1cccnc1 | -1.5% | -1.5% | -5.4% | 4.8 | .
CC1Cc2cc(/C(O)=C3\C(=O)C(=O)N(CCN(C)C)C3c3ccccc3F)ccc2O1 (centres undefined) | -16.3% | 5.3% | 4.6% | 17.5* | 77.1*
O=C(Nc1ccc(NC(=O)C2CCCCC2)nc1)c1ccco1 | -64.3% | 0.7% | -1.0% | 52.5* | 66.2*
COCCNc1nc(-c2ccccc2CN(C)C)nc2ccccc12 | . | . | 1.2% | . | .
CSc1ccc(CN2CCN(S(=O)(=O)Cc3ccccc3)CC2)cc1 | -32.5% | -5.6% | . | 12.1 | -11.5
COc1ccc(C(=O)Nc2cnc3ccccn3c2=O)cc1 | -2.1% | -17.4% | -2.8% | 45.7* | 96.9*
CC[C@H](C)[C@H](NC(=O)[C@H](C)NC(=O)CNC(=O)[C@H](CCCN=C(N)N)NC(=O)[C@H](C)NC(=O)[C@H](CC(C)C)NC(=O)[C@H](CCC(=O)O)NC(=O)[C@H](CC(C)C)NC(=O)[C@H](C)NC(=O)[C@@H](N)CCC(=O)O)C(=O)N[C@@H](Cc1ccccc1)C(=O)N[C@@H](CCC(N)=O)C(=O)N[C@@H](C)C(=O)O | . | . | -0.2% | 10.3 | -5.8
Cc1cc(NC(=O)CSc2nnc(C)n2C)no1 | 4.7% | 1.6% | . | -3.7 | -5.2
C[C@@H](C(=O)NCCc1ccccc1F)N1C(=O)N2CCc3c([nH]c4ccccc34)[C@@]2(C)C1=O | -27.4% | -4.5% | 4.4% | 23.3* | 29.6*
CC(=O)Nc1ccc(Oc2ccc([N+](=O)[O-])cc2Cl)cc1 | . | 1.3% | 3.5% | 2.1 | -3.4
CC(=N)c1c(O)c2ccccc2oc1=O | -64.5% | -5.4% | 1.6% | 25.6* | 53.1*
O=C(Cc1ccc(Br)cc1)NC1CCCCC1 | -9.8% | 2.3% | -1.3% | 22.5* | 19.9
O=c1oc2ccccc2c2c1C1O[C@](c3ccsc3)(Cc3c1ccc1ccccc31)O2 | 11.8% | -8.5%[11.5 µM] | -6.1%[12.9 µM] | 19.0* | i
CC1(C)Cc2ccccc2-c2nnc(SCc3ccccc3)n21 | -5.1% | 0.9% | 2.0% | 11.0* | 17.8
CCN(CC(=O)NCc1ccc(Cl)cc1)CC(=O)NC1(C#N)CCCC1 | 0.6% | 3.0% | 9.5% | -6.0 | -7.3
SMILES | NS1 function inh | LmPK inh | Giardia FBPA inh | Cycloheximide cs | Shiga toxin inh
N/C(=N\OCc1ccccc1)c1nonc1N | . | ? | 0.9% | 54.7* | 98.8*
COc1ccc(N=Cc2c(O)n(C)c(=O)n(C)c2=O)cc1 | 3.7% | ? | 3.3% | 24.6 | 29.3
O=c1[nH]c(=S)c2[nH]c(=O)n(-c3ccccc3)c2[nH]1 | 1.7% | . | . | . | .
Cc1nnc(N2C(=O)C(=O)/C(=C(\O)c3ccc4c(c3)CC(C)O4)C2c2ccccc2)s1 (centres undefined) | ? | -10.7% | . | 24.7* | 49.7*
Cc1ccc(S(=O)(=O)N2CCOC2CNC(=O)C(=O)NCc2ccc3c(c2)OCO3)cc1 (centres undefined) | 13.9% | -3.7% | . | -3.2 | -4.9
CCc1ccc(C(=O)COC(=O)c2n[nH]c3ccccc23)cc1 | . | ? | 0.3% | 47.5* | 87.0*
Cc1ccc(CNc2ncnc3ccc(-c4c(C)noc4C)cc23)cc1 | . | . | -0.9% | 12.5 | 25.2
CC(C)c1ccc(NC(=S)NC2CCCCCC2)cc1 | -8.5% | 4.6% | -1.3% | 31.7* | 68.6*
Cc1ccc(-c2ccc(SCC(=O)NCC3CCCO3)nn2)cc1 (centres undefined) | . | 0.5%[11.5 µM] | -1.6% | 15.8 | 36.3
Nc1nc(CSc2ccccn2)nc(Nc2ccccc2)n1 | 2.9% | -1.9% | -0.4% | 33.0* | 69.6*
Fc1ccc(Oc2cnc3ccccc3n2)cc1 | . | -4.8% | -1.7% | 22.3 | 39.2*
COc1cccc(/C=N/n2c(=S)n(C)c3cc(C)c(C)cc32)c1OC | 8.0% | 4.7% | -2.9% | -2.6 | -21.0
C/C(=N\NC(=O)c1ccc(C)cc1C)c1ccc2c(c1)Nc1ccccc1S2 | 23.3% | -0.4% | -6.8% | 29.7* | 39.8*
CCOC(=O)C1(Cc2cccc(Cl)c2)CCCN(C(=O)c2ccc(COC)s2)C1 (centres undefined) | -18.0% | -0.7% | . | 20.0* | 23.1
Cc1cccc(NC(=O)Nc2ccccn2)c1C | -0.2% | 1.4% | 2.0% | 10.8 | 47.3
Clc1ccc(-c2csc(Nc3cccnc3)n2)cc1 | 2.5% | 0.8% | -0.4% | 12.4 | 34.1
CCc1cccc2c(C(=O)COC(=O)c3ccc(O)cc3)c[nH]c12 | 15.3% | -0.9% | 3.0% | 36.9* | 53.1*
COc1ccc2cc(/C=C/C(=O)c3ccco3)c(Cl)nc2c1 | -3.9% | 1.7% | 0.4% | 38.4* | 91.3
CCOC(=O)C1=C(O)CSC1=Nc1ccccc1 | -9.7% | 2.5% | -2.6% | -3.3 | -12.1
CCCSc1ccc2nc(NC(=O)OC)[nH]c2c1 | -4.9% | -3.6% | -7.8% | 35.1* | 141.2*
CC(=O)c1ccc(NC(=O)COc2ccc3c(c2)OCO3)cc1 | . | -1.9% | 1.5% | 19.3* | 3.9
NC(=O)c1cc(S(=O)(=O)Nc2ccc(OC(F)(F)F)cc2)cs1 | 4.0% | -0.6% | -0.2% | -2.5 | 18.8
Cc1ccccc1C(=O)OCC(=O)N(C)c1ccccc1 | -32.0% | -0.8% | -14.5% | 24.4* | 31.1
CC(OC(=O)C1=Cc2ccccc2OC1)C(=O)NCc1ccco1 (centres undefined) | . | 0.3% | 3.1% | 22.7* | 42.3
Cc1occc1-c1nnc(SCC(=O)N(C)C)o1 | -7.5% | 14.1% | -3.3% | 32.6* | 54.4
CC(C)c1nc2ccc(NC(=O)C34CC5CC(CC(C5)C3)C4)cc2[nH]1 | -2.7% | 2.6% | 5.2% | 20.4* | 47.5
COc1ccc(/C=N/NC(=O)c2ccc[nH]2)cc1 | 1.3% | ? | 4.7% | 29.3* | 77.1*
CC(/C=C/c1ccco1)=N\NC(=O)c1cccc(Cl)c1 | -1.6% | 0.8% | 6.4% | 34.8* | 29.2

Source: PubChem
